For assay [1], the target named is Bromodomain-containing protein 4 (Homo sapiens) (UniProt O60885). Conditions: Compound concentration 20.0 uM, Protein concentration 2.0 uM, Result type QC Liability.
Assay [2] deals with T1, Transcription intermediary factor 1-alpha (Homo sapiens) (UniProt O15164).
T1 sequence (whole entry): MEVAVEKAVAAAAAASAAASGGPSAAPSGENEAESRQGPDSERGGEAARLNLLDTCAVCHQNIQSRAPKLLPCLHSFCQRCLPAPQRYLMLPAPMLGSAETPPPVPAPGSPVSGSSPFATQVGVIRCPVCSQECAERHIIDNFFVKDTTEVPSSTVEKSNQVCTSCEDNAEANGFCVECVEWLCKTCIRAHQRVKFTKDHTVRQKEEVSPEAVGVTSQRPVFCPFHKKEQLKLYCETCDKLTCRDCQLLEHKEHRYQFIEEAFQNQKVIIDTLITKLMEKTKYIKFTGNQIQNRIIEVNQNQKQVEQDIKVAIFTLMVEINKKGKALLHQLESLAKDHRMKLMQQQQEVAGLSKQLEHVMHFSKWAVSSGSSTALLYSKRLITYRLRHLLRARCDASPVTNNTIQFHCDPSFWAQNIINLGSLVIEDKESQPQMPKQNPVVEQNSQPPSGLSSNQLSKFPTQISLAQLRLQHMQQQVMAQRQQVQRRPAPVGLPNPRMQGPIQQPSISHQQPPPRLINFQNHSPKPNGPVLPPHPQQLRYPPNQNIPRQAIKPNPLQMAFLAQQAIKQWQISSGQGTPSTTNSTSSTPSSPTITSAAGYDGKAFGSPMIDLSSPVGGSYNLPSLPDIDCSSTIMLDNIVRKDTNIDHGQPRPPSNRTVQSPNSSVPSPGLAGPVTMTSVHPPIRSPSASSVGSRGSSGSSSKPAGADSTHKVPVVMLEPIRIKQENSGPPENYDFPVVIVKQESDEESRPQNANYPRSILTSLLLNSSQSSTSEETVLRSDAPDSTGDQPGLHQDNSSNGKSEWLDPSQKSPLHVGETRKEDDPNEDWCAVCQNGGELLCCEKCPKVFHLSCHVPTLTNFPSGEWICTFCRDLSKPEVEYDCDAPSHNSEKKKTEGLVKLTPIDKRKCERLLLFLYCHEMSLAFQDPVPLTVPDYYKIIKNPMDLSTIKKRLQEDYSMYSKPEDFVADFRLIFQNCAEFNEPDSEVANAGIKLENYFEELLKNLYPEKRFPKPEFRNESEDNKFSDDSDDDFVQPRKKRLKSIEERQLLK
Conditions: Compound concentration 20.0 uM, Protein concentration 2.0 uM, Result type QC Liability.

As usually defined, the ΔTm is the change in melting temperature against a reference sample.

`N=C(N)NCCC[C@H](NC(=O)C(c1ccccc1)c1ccccc1)C(=O)NCc1ccc(CNC(N)=O)cc1`: the ΔTm in assay [1] came to 0.06 °C; in assay [2], 0.24 °C.
As for `CCO[C@@H](Cc1ccc(OCCc2ccc(OS(C)(=O)=O)cc2)cc1)C(=O)O`, the thermal shift (ΔTm) was -0.9 °C in assay [1] and -3.53 °C in assay [2].
On to `O=C(NC[C@@H]1[C@H]2CN(C(=O)OCc3cc(C(F)(F)F)cc(C(F)(F)F)c3)C[C@@H]12)c1ccc2[nH]nnc2c1`, for which the ΔTm in assay [1] was determined as 2.07 °C; in assay [2], 1.3 °C.
For `Cc1c(NC(=O)c2ccc(C(C)(C)C)cc2)cccc1-c1cn(C)c(=O)c(Nc2ccc(C(=O)N3CCOCC3)cc2)n1`, the ΔTm in assay [1] was -9.46 °C; in assay [2] it was 0.14 °C.
For `NC(=O)C1CCCc2c1[nH]c1ccc(Cl)cc21` (stereo unspecified), the ΔTm in assay [1] was -1.42 °C; in assay [2], -1.04 °C.
Consider `CC(C)(C)c1cc(NC(=O)c2csc(Nc3ccc(Cl)cc3)n2)no1`, for which the ΔTm is -0.97 °C in assay [1] and 0.11 °C in assay [2].
With `c1ccc(C(OC2CCN(CCCc3nnn[nH]3)CC2)c2ccccc2)cc1`, the ΔTm was -1 °C in assay [1] and -0.6 °C in assay [2].
With `Cc1ccc(NS(=O)(=O)c2ccc3c(c2)C2C=CCC2C(c2ccc(C(=O)O)cc2)N3)cc1C` (stereo unspecified), the ΔTm was -2.09 °C in assay [1] and -2.63 °C in assay [2].
As to `CNCc1ccc(-c2cc(-c3nc(-c4ccc(S(=O)(=O)C(C)C)cc4)cnc3N)on2)cc1`, the ΔTm in assay [1] was -2.54 °C; in assay [2], -0.96 °C.
For `COc1cc2nc(-c3cc(F)ccc3O)nc(N[C@@H]3CNC[C@H]3C(C)(C)O)c2cc1OC`, the ΔTm in assay [1] was 1.15 °C; in assay [2], -1.27 °C.
Consider `Cc1cc(CN)cc(C)c1-c1ncn(C)c1-c1ccnc2cc(F)ccc12`, for which the ΔTm is -0.64 °C in assay [1] and 0.17 °C in assay [2].
Regarding `O=C(O)CCCCCC[C@@H]1C(=O)NC(=O)N1CCC(O)C1CCCCC1` (stereo partly specified), the figures for the shift in melting temperature (ΔTm) in assay [1] and in assay [2] were -1.84 °C and -0.56 °C, respectively.
Consider `Cn1cc(-n2cnc3c(NCc4nc5cc(Cl)c(Cl)cc5[nH]4)nc(N4CCOCC4)nc32)cn1`, for which the ΔTm in assay [1] was 0.71 °C; in assay [2], -0.85 °C.
For `O=S(=O)(Nc1ccc(C(O)(C(F)(F)F)C(F)(F)F)cc1)c1cccs1` the same measures were -2.9 °C and -0.69 °C.
Take `CN1C(=O)Cc2ccc(-c3ccc(C[C@@H](C#N)NC(=O)[C@H]4N[C@@H]5CC[C@H]4C5)c(F)c3)cc21`: the ΔTm in assay [1] is 0.1 °C; in assay [2], 0.42 °C.
On to `COc1cc(F)ccc1-c1ncnc(Nc2cccc(C[S@](C)(=N)=O)c2)n1`, for which the ΔTm was 0.48 °C in assay [1] and -1.99 °C in assay [2].
On to `C=CC(=O)Nc1ccc(C(=O)Nc2[nH]nc3c2CN(C(=O)N[C@H](CN(C)C)c2ccccc2)C3(C)C)cc1`, for which the ΔTm is 0.61 °C in assay [1] and -2.21 °C in assay [2].
Take `CNc1nc(-c2ccc3c(N)n[nH]c3c2)cc(N2C[C@@H](C(=O)NC3CCCCC3)CC[C@H]2C)n1`: the ΔTm in assay [1] was 0.26 °C; in assay [2], -2.05 °C.
`C[C@H](NC(=O)c1cc(Cl)ccc1Oc1ccc(F)cc1)c1ccc(C(=O)O)cc1`: the ΔTm in assay [1] was -0.23 °C; in assay [2] it was -0.34 °C.
For the molecule `Cc1[nH]c2c(N3CCCCC3)c(-c3ccccc3)nn2c(=O)c1-c1ccc(O)cc1`, the values for the shift in melting temperature (ΔTm) in assay [1] and in assay [2] were -1.3 °C and -2.05 °C, respectively.
Consider `COc1cc2ncnc(N[C@H](C)c3ccccc3)c2cc1OC1CCN(S(C)(=O)=O)CC1`, for which the ΔTm in assay [1] is -3.35 °C; in assay [2] it was -1.88 °C.
For `CN1C(=O)c2ccccc2N(C)c2nc(Nc3cnn(C4CCNCC4)c3)ncc21`, the ΔTm in assay [1] is 3.95 °C; in assay [2], -1.94 °C.
Regarding `C[C@@H]1OCC2(CCN(c3cnc(Sc4ccnc(N)c4Cl)c(N)n3)CC2)[C@@H]1N`, the values for the ΔTm in assay [1] and in assay [2] were -2.61 °C and -0.86 °C, respectively.
On to `Cc1cccc(-c2nn3c(c2-c2ccnc4ccc(C(N)=O)cc24)CCC3)n1`, for which the ΔTm in assay [1] was -2.31 °C; in assay [2] it was -2.8 °C.
For `CC(=O)c1ccc2c(c1)/C(=C(/Nc1cccc(C#N)c1)c1ccc3c(c1)OCCO3)C(=O)N2` the same measures were -1.21 °C and -2.47 °C.
Regarding `O=C(O)C[C@H]1CCn2c1c(Sc1ccc(Cl)cc1)c1ccc(F)cc12`, the ΔTm in assay [1] is 0 °C; in assay [2] it was -1.67 °C.
For `COc1cccc(Cn2cc(C(=O)Nc3ccc(C)c(S(=O)(=O)N4CCOCC4)c3)c(-c3ccc(C)cc3)n2)c1` the same measures were 1.27 °C and 4.1 °C.
Turning to `Cc1cc(=O)oc2cc(NC(=O)[C@H](Cc3ccc(I)cc3)NC(=O)[C@H]3N[C@@H]4CC[C@H]3C4)ccc12`, the ΔTm in assay [1] was -0.26 °C; in assay [2], 0.3 °C.
For `CC(C)c1nc2c(c3c1[C@@H](c1ccc(C(F)(F)F)cc1)OC31CCOCC1)[C@@H](O)CC(C)(C)C2` the same measures were -1.67 °C and 0.17 °C.
For `CCc1nc(-c2cccc(C)c2)c(-c2ccnc(NC(=O)c3ccccc3)c2)s1` the same measures were -1.99 °C and -1.26 °C.
For the molecule `CC[C@H](NC(=O)[C@H](C)NC)C(=O)N1C[C@@H](O)C[C@H]1Cc1c(-c2[nH]c3cc(F)ccc3c2C[C@@H]2C[C@H](O)CN2C(=O)[C@H](CC)NC(=O)[C@H](C)NC)[nH]c2cc(F)ccc12`, the ΔTm in assay [1] is -3.47 °C; in assay [2] it was -3.97 °C.
As for `COC(=O)c1sccc1S(=O)(=O)Nc1ccc(Nc2ccccc2)cc1OC`, the ΔTm in assay [1] is -3.85 °C; in assay [2] it was 0.59 °C.
For `Cc1nc(-c2ccc(C(F)(F)F)cc2)sc1C(=O)NCc1ccc(OC(C)(C)C(=O)O)cc1`, the ΔTm in assay [1] is -2.8 °C; in assay [2], -1.73 °C.
